Most compounds without a hit are left out; they make up all but 7.5% or so of the library.
ELG1 genotoxic – qHTS screen for small molecules that induce genotoxicity in human embryonic kidney (HEK293T) cells expressing luciferase-tagged ELG1; Potency, µM (series often up to 46 µM), inactives show at the top dose activity change, positive = activation, actives largely listed as activators; HEK293T ELG1-luciferase reporter, luminescence, 16 h; 330,000 tested, 1.3% active; AID 504466, 2011; further: % of control where 0% means no effect; nearly all actives have a fitted effect of over 60% in size
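Cells (2,000/well) expressing the ELG1-luciferase fusion are dosed by pin tool and kept 16 hr at 37 °C, 5% CO2. Signal comes from ONE-Glo luciferase reagent after 30 min at room temperature.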
Rab9 promoter act – qHTS Assay for Rab9 Promoter Activators; 320,000 tested, 2.8% active; Potency, µM (series often up to 9.22 µM), without a hit: top-dose activation, negative = inhibition, usual class: activators; Huh7 Rab9 promoter-luciferase reporter, luminescence, 24 h; further: % of control where 0% means no effect; nearly all actives have a fitted effect of over 60% in size
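Measured in stably transfected Huh7 cells bearing a Rab9 promoter–luciferase construct: 24 h compound treatment at 37 °C, followed by luminescence detection.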
NPC1 prom act – qHTS Assay for NPC1 Promoter Activators; Huh7 NPC1 promoter luciferase reporter, 24 h; Potency, µM (doses to about 9.22 µM), without a hit: top-dose activation, usual class: activators; 320,000 tested, 2.4% active; AID 485313, 2010; further: % of control where 0% means no effect; nearly all actives have a fitted effect of over 60% in size
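Readout is luciferase luminescence, reflecting NPC1 promoter activation in stably transfected Huh7 cells after 24 h compound exposure at 37 °C in reduced-serum medium with 10% FBS.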
FLuc modulator – qHTS profiling assay for firefly luciferase inhibitor/activator using purifed enzyme and Km concentrations of substrates (counterscreen for miR-21 project); AID 588342, 2011; Luciferin 4-monooxygenase (Photinus pyralis), P08659; purified FLuc, Km substrates, luminescence inhibition; 360,000 tested, 6.9% active; Potency, µM (top dose mostly 57.5 µM), for the others: at the top dose activity change, negative = inhibition, most hits filed as inhibitors;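 further: plate controls were vehicle for no effect and reference inhibitor for full effect; nearly all actives have a fitted effect of over 55% in size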
Target sequence (P08659 whole entry, looked up): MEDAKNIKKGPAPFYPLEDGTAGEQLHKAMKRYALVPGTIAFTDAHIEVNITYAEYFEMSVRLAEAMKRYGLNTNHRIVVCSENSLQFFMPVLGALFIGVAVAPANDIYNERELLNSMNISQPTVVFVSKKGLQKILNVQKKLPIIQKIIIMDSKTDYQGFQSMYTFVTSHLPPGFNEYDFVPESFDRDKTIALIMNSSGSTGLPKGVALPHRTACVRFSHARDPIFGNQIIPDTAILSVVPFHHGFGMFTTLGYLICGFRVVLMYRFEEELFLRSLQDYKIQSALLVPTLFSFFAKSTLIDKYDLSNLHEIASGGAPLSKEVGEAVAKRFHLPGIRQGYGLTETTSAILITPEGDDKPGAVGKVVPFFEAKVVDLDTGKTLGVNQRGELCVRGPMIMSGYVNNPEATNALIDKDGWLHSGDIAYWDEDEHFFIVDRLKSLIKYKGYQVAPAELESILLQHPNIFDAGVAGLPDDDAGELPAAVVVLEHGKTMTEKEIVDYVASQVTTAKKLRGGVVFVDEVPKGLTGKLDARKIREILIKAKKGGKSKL
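Biochemical qHTS of compounds, final roughly 60 µM downward over six points, against 10 nM purified firefly luciferase using Km concentrations of substrates (10 uM D-luciferin, 10 uM ATP) in Tris acetate pH 7.5 buffer; luminescence output.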
SMN2 splice enh – qHTS Assay for Enhancers of SMN2 Splice Variant Expression; HEK293 SMN2-luciferase splicing reporter, luminescence, 30-36 h; Potency, µM (series often up to 46.1 µM), for the others: top-dose activity change, positive = activation, actives largely listed as activators; 210,000 tested, 2.8% active; AID 1458, 2008; further: % of control where 0% means no effect; nearly all actives have a fitted effect of over 55% in size
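HEK293 cells carry an SMN2 minigene-luciferase reporter in which exon 7 inclusion puts luciferase in frame. Cells were seeded at 2000 cells/well, attached for 10-12 hours, then exposed to compounds for 30-36 hours at 37C before ONE-Glo luminescence.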
Luc counter – Counterscreen for Luciferase (Kinase-Glo TM) Inhibition | Luciferin 4-monooxygenase (Photuris pensylvanica), Q27757 | Kinase-Glo luciferase, ATP luminescence, 8 min | Potency, µM (top dose mostly 38.3 µM), for the others: at the top dose activity change, negative = inhibition, hits mostly inhibitors | 200,000 tested, 0.28% active; further: on the % scale 0 is the no-effect control and ±100 the full control effect; nearly all actives have a fitted effect of over 60% in size
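Inhibition of Kinase-Glo luciferase light generation was assessed at 10 uM ATP in pH 7.2 imidazole buffer, with luminescence measured after eight minutes at ambient temperature.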
* hit, by the source's call; ? = inconclusive; nt = not tested or not shown; ! = a repeat was not active; [ ] = remark or other dose. The call rests on the fitted dose curve; in most records, active means well fitted curve in the direction sought with a large enough effect; inconclusive means small, poorly fitted or top-dose-only effect, or another doubt; inactive means no such curve, though single readings can be large; an effect the other way counts as inactive or inconclusive. Potency means the concentration at half of the fitted maximal effect.

SMILES	ELG1 genotoxic	Rab9 promoter act	NPC1 prom act	FLuc modulator	SMN2 splice enh	Luc counter
CCOc1ccc(Br)cc1CNCCSc1nnnn1-c1ccccc1	nt	nt	nt	-2%	nt	nt
CCOCC(=O)Nc1ccc2c(c1)OCCO2	?	3.2µM*	?	?	?	-7%
CC(=O)c1cccc(NC(=O)/C=C/c2ccc([N+](=O)[O-])s2)c1	2.9µM*	-36%	-35%	-2%	-82%	9%
CN1CCN(/N=C/c2ccc(Cl)c(Cl)c2)CC1	?	?	?	19µM*	13µM*	-1%
COCn1c(COc2ccc3ccccc3c2)nc2ccccc21	?	2.5µM*	2.8µM*	2.4µM*	11µM*	-7%
CCCCN(Cc1ccccc1)C(=O)CN(C)S(=O)(=O)c1ccc2c(c1)c(=O)n(C)c(=O)n2C	nt	nt	nt	1%	12%	nt
CC(C)c1nc(SCC(=O)Nc2ccc3c(c2)OCCO3)n[nH]1	7%	-4%	-1%	-17%	12%	-2%
COc1cccc(NC(=O)COc2ccccc2C(N)=O)c1	7.9µM*	2µM*	2.8µM*	2.4µM*	4µM*	?
CCCCn1c(=O)n(-c2cc(OC)ccc2OC)c(=O)c2c3c(sc21)CN(C(C)=O)CC3	nt	nt	nt	1%	28%	nt
Cc1ccc(C(=O)OCC(=O)Nc2ccccc2)cc1NC(=O)c1ccco1	?	14%	-3%	-13%	6%	1%
CCCC(NC(=S)NCC1CCCO1)C12CC3CC(CC(C3)C1)C2 (stereo not given)	-11%	-5%	-10%	-6%	nt	nt
O=C(O)CNC(=O)c1ccc([N+](=O)[O-])cc1	nt	nt	nt	nt	7%	nt
O=C(NCCNC(=O)c1cc(Cl)ccc1Cl)c1ccccn1	2%	4%	2%	-1%	nt	nt
Cc1oc(-c2ccc(Cl)cc2)cc1C(=O)O	12%	?	?	11µM*	nt	nt
Cc1ccc(CSCCC(=O)N2CCN(c3cc(C)ccc3C)CC2)cc1	nt	nt	nt	5%	nt	nt
Cc1ccc(NC(=O)c2sc3nc4n(c(=O)c3c2C)CCCCC4)c(Br)c1	nt	nt	nt	3%	nt	nt
CN(C)c1ccc(C(O)Cc2nc3ccccc3n2C)cc1 (stereo not given)	4.6µM*	?	?	?	nt	nt
COc1ccc(/C=C2\CCC(C3CCCC3)C2=O)cc1OC (stereo not given)	?	6%	?	11µM*	nt	nt
N#CCCN1CCN(C(=S)c2ccc(-c3cccc(Cl)c3)o2)CC1	?	?	22%	19µM*	20%	-5%
Cc1cccc(-c2cc(C(=O)Nc3cccnc3)c3ccccc3n2)c1	-15%	4%	-3%	15µM*	nt	nt
COc1cc(/C=C(\C#N)C(=O)Nc2nnc(C(F)(F)F)s2)ccc1OCc1ccc(C(F)(F)F)cc1C(F)(F)F	nt	-35%[46.1 µM]	-31%[46.1 µM]	nt	nt	nt
CCOC(=O)c1csc(NC(=O)c2cc3ccccc3o2)n1	?	?	?	3.4µM*	nt	nt
COC(=O)c1ccc(COc2ccccc2/C=N/Nc2cccc(C(=O)O)c2)cc1	?	?	?	?	nt	-2%
COc1ccc(-n2nc(C(=O)NCC(=O)N3CCN(c4ccccc4)CC3)c3ccccc3c2=O)cc1OC	4%	13%	?	0.85µM*	nt	nt
CC(C)c1ccc(-c2nnc(N)s2)cc1	18µM*	2.2µM*	3.2µM*	1.9µM*	14µM*	-5%
SMILES	ELG1 genotoxic	Rab9 promoter act	NPC1 prom act	FLuc modulator	SMN2 splice enh	Luc counter
Cc1ccc(C(=O)NCCC(C)C)cc1NC(=O)c1nsc2ccccc12	nt	nt	nt	0%	nt	nt
O=C(NNC(=O)C1CC1)c1ccc(-c2ccccc2)cc1	7%	15%	7%	-6%	-7%	-3%
COC(=O)c1sccc1NC(=O)c1ccccc1	0%	-3%	-5%	-2%	8%	0%
CCN(CC)c1ccc(/C=N/N2C(=O)c3ccccc3C2=O)cc1	0%	-2%	0%	4.3µM*	-15%	-5%
Cc1ccc(-n2nnnc2SCC(=O)NC(=O)Nc2ccc3c(c2)OCCO3)cc1	15%	?	28%	21µM*	19%	2%
CC(C)CC1Nc2ncnc(N3CCN(c4ccccc4)CC3)c2N(Cc2ccc(Br)cc2)C1=O (stereo not given)	1%	-4%	-5%	0%	nt	nt
CCOc1cccc2sc(N3CCN(C(=O)C(C)(C)C)CC3)nc12	nt	nt	nt	-4%	nt	nt
Cc1ccc(-c2nn(-c3ccccc3)cc2C(N)=O)o1	0%	-5%	1%	?	18%	-1%
Cc1nn(C(C)C(=O)NCc2ccccc2Cl)c(=O)c2c1sc1ccccc12 (stereo not given)	-5%	-5%	2%	-3%	-2%	-3%
CC1CCN(c2cc(N3CCN(C(=O)c4ccc(F)c(F)c4)CC3)c([N+](=O)[O-])cc2F)CC1	-4%	-9%	-3%	-1%	-24%	0%
Cc1cccc(C(=O)Nc2cc3nn(-c4ccc(C(C)C)cc4)nc3cc2C)c1	nt	nt	nt	2.1µM*	9%	nt
COc1cccc(NC(=O)c2sc3nc4n(c(=O)c3c2C)CCC4)c1	?	4µM*	?	19µM*!	nt	nt
COc1ccc(NC(=O)c2csc3c2CCCCC3)cc1	nt	nt	nt	5.4µM*	7.9µM*	nt
O=C(CCC1N=C2c3ccccc3N=C(SCC(=O)Nc3ccc(F)cc3)N2C1=O)NCc1cccs1 (stereo not given)	nt	nt	nt	-8%	nt	nt
CN(Cc1ccccc1)S(=O)(=O)c1ccc(NC(=O)c2cc(=O)c3ccccc3o2)cc1	nt	nt	nt	4%	-7%	nt
Cc1[nH]n(-c2ccccc2)c(=O)c1/C=N/NC(=O)c1ccc(O)cc1O	?	11%	19%	2.1µM*	nt	nt
O=c1[nH]c(SCc2nc3c(cnn3-c3ccccc3)c(=O)[nH]2)nc2ccccc12	8%	2µM*	?	?	18µM*	-1%
CCC(=O)Nc1cc2nn(-c3ccc(OC)cc3)nc2cc1C	0.41µM*	?	0.1µM*	0.3µM*	-9%	-8%
Cc1cc(N/N=C/c2cccc(Cl)c2)nc(NCc2ccccc2)n1	-1%	-1%	-2%	?	-17%	-4%
COc1ccc(NC(=O)Cn2c(C(C)C)nc(C)cc2=O)cc1Cl	-2%	0%	-5%	-1%	-20%	3%
O=c1[nH]c(CSc2nc3ccccc3[nH]2)nc2c1cnn2-c1ccccc1	0%	-7%	-7%	?	-18%[1.84 µM]	1%

Bioassay records from PubChem.
